Experiments:
Details in all cases: concentration: 1 μM, replicates: in singlicate; n = 1
IRAK1 = test system: IRAK1
IRAK3 = test system: IRAK3
IRAK4 = test system: IRAK4
ITK = test system: ITK
[1] = test system: JAK1(JH1domain-catalytic)
[2] = test system: JAK1(JH2domain-pseudokinase)
[3] = test system: JAK2(JH1domain-catalytic)
[4] = test system: JAK3(JH1domain-catalytic)
JNK1 = test system: T1, JNK1
T1 construct: gene MAPK8

JNK2 = test system: T2, JNK2
T2 construct: gene MAPK9
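Note: KINOMEscan kinase panel screen.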

SMILES | %Inh (IRAK1) [%] | %Inh (IRAK3) [%] | %Inh (IRAK4) [%] | %Inh (ITK) [%] | %Inh [1] [%] | %Inh [2] [%] | %Inh [3] [%] | %Inh [4] [%] | %Inh (JNK1) [%] | %Inh (JNK2) [%]
COc1cccc(CNC(=O)NC2CCN(c3ccnc(Nc4ccc(F)cc4)n3)C2)c1 (stereo not drawn) [GSK1379723] | 23 | 5 | 17 | 9 | 5 | 0 | 6 | 0 | 32 | 3
Cc1c(Cn2c3ccccc3n3c(=O)cc(N4CCOCC4)nc23)cccc1C(F)(F)F [GSK2306394] | 0 | 14 | 11 | 11 | 13 | 0 | 35 | 0 | 21 | 5
CS(=O)(=O)CCNCc1nc(-c2ccc3ncnc(Nc4ccc(OCc5ccccc5)c(Cl)c4)c3c2)cs1.Cl [GW582764] | 28 | 0 | 13 | 44 | 2 | 0 | 10 | 0 | 15 | 0
Fc1ccc(-c2nc[nH]c2-c2ccncc2)cc1 [SB-217360] | 0 | 0 | 0 | 5 | 0 | 28 | 27 | 0 | 79 | 95.6
Cc1ccc(NC(=O)Nc2ccc(Cl)c(C(F)(F)F)c2)cc1-c1ccc(C(=O)Nc2ccncc2)cc1 [GSK1398470] | 0 | 9 | 0 | 18 | 5 | 0 | 0 | 0 | 16 | 14
CNC(=O)c1ccc(C)c(-n2c(C)cc(OCc3ccc(F)cc3F)c(Br)c2=O)c1 | 0 | 0 | 0 | 0 | 0 | 0 | 0 | 0 | 0 | 100
Cn1cncc1-c1cc2c(Nc3ccc(OCc4ccccc4)cc3)ncnc2cn1 [GW281179] | 30 | 1 | 17 | 12 | 14 | 0 | 4 | 0 | 13 | 1
Cc1ccccc1Cn1ccn2c(=O)cc(N3CCOCC3)nc12 [GSK2269905] | 0 | 0 | 13 | 20 | 0 | 0 | 0 | 0 | 21 | 20
CC(=O)c1c(C)c2cnc(Nc3ccc(N4CCNCC4)cn3)nc2n(C2CCCC2)c1=O | 0 | 0 | 0 | 0 | 0 | 11 | 0 | 0 | 11 | 0

Reference: publication PMC5540273 (PLoS ONE, 2017)
